# NSD2 inh – NSD2 histone methyltransferase inhibitors, primary screen, biochemical, AlphaScreen, single concentration, set 2. Histone-lysine N-methyltransferase NSD2 (Homo sapiens), O96028. NSD2 peptide methylation, 120 min. inhibition, % at 12.5 µM. hit rate 0.54% among 310,000; in the data active = inhibition above about 50%
# Glyco luc inh – increase of ERlucT glycosylation luciferase signal, primary screen, N-linked glycosylation inhibitor project, D54 ERlucT cells, luminescence, set 2 | D54 ERlucT glycosylation luciferase reporter, 24 h; percent of 100 nM tunicamycin response | hit rate 0.23% among 360,000 | reporter increase, % at 12.5 µM | AID 588692, 2011;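 active = mean luciferase reporter signal, scaled so untreated is 0 and the glycosylation-blocking control 100, at or above a set limit in every replicate; inconclusive = mean reaches the limit but not every replicate does; inactive = mean below the limit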;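 note: luciferase carries N-glycosylation sites so blocking glycosylation raises the light; 0% = median of neutral control wells and 100% = median of 100 nM tunicamycin wells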
# CDK5 inh – inhibitors of human CDK5/p35 kinase, primary screen, biochemical, single concentration; hit rate 0.01% among 330,000; AID 488839, 2010; Cyclin-dependent kinase 5 (Homo sapiens) + Cyclin-dependent kinase 5 activator 1 (Homo …; Recombinant CDK5/p35, ADP-Glo luminescence, 60 min; inhibition, % at 10 µM;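 active = highest replicate inhibition of at least 50% and at least 75% of replicates reaching 50%; inconclusive = only one of the two criteria met; inactive = both criteria failed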;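 note: plate controls were DMSO neutral control for no effect and GW8510 at 10 µM for full effect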
# SUMO Mot1 rescue – yeast Mot1-301 growth rescue at high temperature, primary screen, SUMOylation pathway inhibitor project, S. cerevisiae, ATP luminescence, 38.5C | growth rescue, % at 18.8 µM | AID 2716, 2010 | hit rate 1% among 320,000 | S. cerevisiae Mot1-301 growth rescue; percent above DMSO median, 100 means doubled;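 active = every valid replicate shows activation above 250% relative to neutral control wells; inactive = the rest, any valid replicate at or below 250%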;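 note: OY570 slx delta 5 strain wells were the positive control but not used for scaling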
# CASP6 VEID inh – human caspase-6 inhibitors, primary screen, biochemical, VEID-R110 fluorescence, single point, set 2 | inhibition, % at 12.5 µM | hit rate 0.53% among 350,000 | purified caspase-6, Z-VEID-R110 cleavage fluorescence | P55212 | AID 686996, 2013;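 active = mean inhibition across replicates at least about 35%, with every replicate also reaching that limit, limit read from the data; inconclusive = only one of the two criteria met; inactive = neither criterion met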;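 note: 0% = median of neutral control wells and 100% = no fluorescence left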
# Target sequence (P55212 24-179 limits assumed): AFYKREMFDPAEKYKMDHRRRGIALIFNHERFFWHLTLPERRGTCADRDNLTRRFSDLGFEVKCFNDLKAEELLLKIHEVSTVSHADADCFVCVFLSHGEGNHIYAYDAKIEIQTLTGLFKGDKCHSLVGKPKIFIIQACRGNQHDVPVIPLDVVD
# Target sequence (P55212 194-293 limits assumed): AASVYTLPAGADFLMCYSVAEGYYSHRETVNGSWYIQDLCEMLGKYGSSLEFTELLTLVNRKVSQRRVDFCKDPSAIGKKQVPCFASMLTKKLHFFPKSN
# ALR H2O2 inh – inhibitors of human ALR sulfhydryl oxidase, primary screen, biochemical, H2O2 detection, HRP-luminol luminescence, single point; FAD-linked sulfhydryl oxidase ALR (Homo sapiens), P55789; hit rate 3.8% among 290,000; inhibition, % (no concentration beside the values); purified ALR, DTT oxidation;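 active = mean replicate inhibition above about 79%, with every replicate also reaching it, limit read from the data; inconclusive = only one of the two criteria met; inactive = mean below limit and not every replicate reaching it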
# Target sequence (P55789 whole entry, looked up): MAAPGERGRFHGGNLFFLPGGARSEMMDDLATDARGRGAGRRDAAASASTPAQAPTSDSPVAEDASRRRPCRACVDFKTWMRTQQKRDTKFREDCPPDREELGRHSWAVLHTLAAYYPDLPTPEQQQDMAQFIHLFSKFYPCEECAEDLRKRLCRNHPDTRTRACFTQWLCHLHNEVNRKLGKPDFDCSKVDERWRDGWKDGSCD
# * marks the source's active call; other numbers are inactive results; i = inactive; ? = inconclusive; . = not tested or not shown. In the library only some 3.9% were active in any assay of this set; here they are far more common.
SMILES,NSD2 inh,Glyco luc inh,CDK5 inh,SUMO Mot1 rescue,CASP6 VEID inh,ALR H2O2 inh
CCOC(=O)c1ccc(-c2ccc(/C=N/NC(=O)CN(c3cccc(C)c3)S(C)(=O)=O)o2)cc1,-2,28*,2,-3,-1,-5
Cc1cccc(C(=O)N2CCCC(Nc3ccc(C)c(C)c3)C2)n1 (stereo unspecified),-2,4,-1,1,-1,99*
O=C(C[C@@H]1C=C[C@H](NC(=O)c2ccc(F)cc2)[C@H](CO)O1)NCCc1ccccc1,.,.,.,.,1,.
c1ccc(-n2cnc3cc(NCc4ccncc4)ccc32)cc1,1,-1,0,10,.,99*
COc1ccc(/C(CC2(O)C(=O)Nc3ccccc32)=N\O)cc1 (stereo unspecified),-7,3,-1,-2,.,-8
CCOc1cc(/C=N/n2c(C)nnc2C)ccc1O,-3,3,1,2,0,94*
Cc1ccc2c(C)c(C(=O)N(Cc3ccc(N(C)C)cc3)C3CCS(=O)(=O)C3)oc2c1 (stereo unspecified),.,-3,-1,34,0,1
Cc1ccc2nc(-c3ccc(SCC(=O)O)nc3)[nH]c2c1,0,5,1,-9,.,98*
COc1cc(/C=N/NC(=O)c2ccc(O)cc2)ccc1Oc1ccc([N+](=O)[O-])cn1,4,-3,0,-14,-4,92*
N#C/C(=C\c1ccc(N2CCOCC2)o1)c1ccccc1,0,-2,-1,-14,5,.
O=C(COC(=O)c1ccc(S(=O)(=O)NCc2ccco2)cc1)Nc1ccccc1,1,-1,1,.,2,.
CCOC(=O)c1oc2cc(O)ccc2c(=O)c1-c1csc(C)n1,-6,3,-1,-7,.,-5
Oc1ccc(-c2[nH]nc(-c3ccccc3)c2-c2nc3ccccc3[nH]2)cc1,0,13,0,-2,.,84*
C[C@H]1CN([C@@H](C)CO)C(=O)c2cc(C#CCc3ccccc3)cnc2O[C@@H]1CN(C)C(=O)C1CCOCC1,.,.,.,.,-3,.
Nn1c(SCC(=O)Nc2nc3ccccc3s2)nncc1=O,-1,5,1,4,1,98*
CN1c2ccccc2C(C)(C)[C@]12C=Cc1cc(O)ccc1O2,9,-1,0,-15,.,88*
CN(C)S(=O)(=O)c1cccc(C(=O)Nc2ccccc2)c1,0,1,0,-27,1,1
CC(C)CC#Cc1cnc2c(c1)C(=O)N([C@@H](C)CO)C[C@@H](C)[C@H](CN(C)C(=O)CN1CCOCC1)O2,.,.,.,.,1,.
COc1cc2ccccc2cc1C(=O)N/N=C/c1ccc2c(c1)OCO2,-2,17,2,34,-3,0
CCOC(=O)C1CCN(S(=O)(=O)c2cccc(-c3cn4ccccc4n3)c2)CC1,2,-3,3,1,.,99*
Cc1ccc(C(=O)Nc2cccc([N+](=O)[O-])c2)cc1S(=O)(=O)Nc1ccc(NC(=O)c2ccccc2)cc1,-3,-5,-1,-14,.,-5
CCN(CC)C1=CC2=CC(=C(C#N)C#N)CCC2CC1 (stereo unspecified),.,3,-9,i,-3,?
O=C(C[C@H]1CC[C@H]2[C@@H](COC[C@@H](O)CN2C(=O)c2ccccc2F)O1)N1CCOCC1,.,.,.,.,3,.
CCOC(=O)N1CCN(C(=O)CN(C)S(=O)(=O)c2ccc3c(c2)c(=O)n(C)c(=O)n3C)CC1,-1,1,0,-17,42*,-20
CCC(C)Nc1nc2c(c(=O)n(C)c(=O)n2C)n1Cc1ccc(Cl)cc1 (stereo unspecified),.,0,0,12,-1,9
SMILES,NSD2 inh,Glyco luc inh,CDK5 inh,SUMO Mot1 rescue,CASP6 VEID inh,ALR H2O2 inh
Nc1cc(C(=O)O)ccc1Nc1ccc(F)c(F)c1,3,3,-3,-22,.,97*
COc1ccc(C(=O)O)cc1S(=O)(=O)Nc1ccc(N2CCCCC2)cc1,2,3,-2,29,0,96*
COc1cccc(-c2cnc3c(c2)C(=O)N([C@@H](C)CO)C[C@@H](C)[C@H](CN(C)Cc2ccc(C(=O)O)cc2)O3)c1,.,.,.,.,-2,.
O=C1Nc2ccc(C(=O)O)c(O)c2C1=O,4,0,-4,.,40*,.
CN1C(=O)c2cc(NC(=O)C3CC3)ccc2OC[C@H]2O[C@@H](CC(=O)O)CC[C@@H]21,.,.,.,.,37*,.
FC(F)(F)c1cccc(N2CCN(Cc3cccnc3)CC2)c1,4,0,-2,6,.,13
CN(C)c1ccc2c(c1)[C@@H]1C[C@H](CC(=O)NCc3ccc(Cl)cc3)O[C@H](CO)[C@@H]1O2,.,.,.,.,-4,.
C[C@H](CO)N1C[C@H](C)[C@H](CN(C)C(=O)C2CC2)Oc2cc(C#C[C@@H](C)O)ccc2S1(=O)=O,.,.,.,.,-1,.
CCCOc1ccc(F)cc1-c1cc(C(=O)Nc2ccc(C(C)C)cc2)[nH]n1,7,55*,.,.,-2,.
CCOCCCNC(=O)c1cc2c(-c3ccc(Cl)cc3)nn(C)c2s1,.,6,0,259,1,39
Cc1ccc(/C=N/Nc2ccc(Cl)nn2)cc1,2,1,-1,11,-3,7
CCCn1c(SCC(=O)Nc2ccc(OCC)cc2)nnc1C(C)C,-1,-1,-1,344*,.,3
CC/C(=N\NC(=O)c1nnn(-c2nonc2N)c1-c1ccc2c(c1)OCO2)c1ccccc1,-1,-1,2,-2,-2,0
CC(=O)Nc1ccccc1-c1nnc(SCc2ccccc2Cl)[nH]c1=O,0,2,-2,34,.,99*
COC(=O)CC(NC(=O)C1CC1)c1ccc2c(c1)OCO2 (stereo unspecified),-9,1,-5,8,-5,-51
O=C(O)CCc1ccc(-c2cccs2)n1NC(=O)c1ccc(Cl)cc1,33,1,-3,-16,.,98*
Cn1c(N/N=C/c2c[nH]c3ccccc23)nc2ccccc21,-6,-2,-3,2,.,98*
O=C1/C(=C/c2ccco2)SC(=S)N1c1cccnc1,.,0,-2,.,83*,.

# Screening data from PubChem.
